USP8 inh – human USP8 deubiquitinase inhibition | P40818 | purified USP8, Ub-rhodamine cleavage fluorescence, 30 min | inhibition, % at 20 µM | 47,000 compounds, 4.2% hits | AID 1645853
Target sequence (P40818 whole entry, looked up): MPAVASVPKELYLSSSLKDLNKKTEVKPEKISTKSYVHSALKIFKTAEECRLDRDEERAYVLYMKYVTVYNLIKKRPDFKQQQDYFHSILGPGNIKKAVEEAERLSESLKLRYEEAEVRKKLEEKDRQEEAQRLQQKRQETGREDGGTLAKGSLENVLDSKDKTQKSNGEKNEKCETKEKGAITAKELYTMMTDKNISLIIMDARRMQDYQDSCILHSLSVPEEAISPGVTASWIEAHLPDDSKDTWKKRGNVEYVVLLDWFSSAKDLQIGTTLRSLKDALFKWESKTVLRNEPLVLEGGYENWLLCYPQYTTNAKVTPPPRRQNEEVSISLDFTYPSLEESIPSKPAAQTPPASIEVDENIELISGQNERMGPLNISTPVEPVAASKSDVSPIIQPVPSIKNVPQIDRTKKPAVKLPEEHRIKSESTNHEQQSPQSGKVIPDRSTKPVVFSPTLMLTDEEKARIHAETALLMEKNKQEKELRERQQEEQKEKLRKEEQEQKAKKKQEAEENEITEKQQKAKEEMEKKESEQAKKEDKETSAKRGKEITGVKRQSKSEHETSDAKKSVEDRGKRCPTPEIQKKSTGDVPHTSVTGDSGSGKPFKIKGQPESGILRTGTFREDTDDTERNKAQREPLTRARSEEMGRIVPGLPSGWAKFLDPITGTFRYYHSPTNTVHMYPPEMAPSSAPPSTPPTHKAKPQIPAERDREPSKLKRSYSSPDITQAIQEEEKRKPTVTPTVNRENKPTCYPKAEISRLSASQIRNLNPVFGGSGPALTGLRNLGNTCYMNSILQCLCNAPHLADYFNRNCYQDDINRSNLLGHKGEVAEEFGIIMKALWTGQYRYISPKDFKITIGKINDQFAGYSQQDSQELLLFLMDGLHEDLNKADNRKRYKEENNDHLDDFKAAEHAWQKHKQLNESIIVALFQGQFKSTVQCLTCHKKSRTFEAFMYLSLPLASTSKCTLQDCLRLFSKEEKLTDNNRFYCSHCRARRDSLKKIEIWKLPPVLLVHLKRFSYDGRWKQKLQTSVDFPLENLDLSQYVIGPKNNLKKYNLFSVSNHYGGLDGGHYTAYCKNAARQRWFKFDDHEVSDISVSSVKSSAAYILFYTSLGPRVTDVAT
USP17 block – human USP17-like deubiquitinase inhibition. A8MUK1. 47,000 compounds, 6.5% hits. purified USP17, Ub-rhodamine cleavage fluorescence, 3 h. inhibition, % at 50 µM
USP30 block – blocks human USP30 ubiquitin-rhodamine cleavage; Q70CQ3; purified USP30, Ub-rhodamine cleavage fluorescence; inhibition, % at 25 µM; 47,000 compounds, 5.3% hits
Large screens that a line does not name were inactive. Rows were chosen to be rich in hits. Some 12% of all compounds tested hit in one or more screens of this group. Rule as the data show it: active = inhibition above about 30%; inactive = the rest.

Cn1c(N2CCCCCC2)nc2c1c(=O)n(Cc1ccc(Cl)cc1)c(=O)n2C	USP30 block 39
COCCn1cnc2c1c(=O)n(CC(=O)NCCc1ccc(OC)cc1)c(=O)n2Cc1ccccc1	none
COc1ccc(CNC(=O)C2COc3ccc(OC)cc3C2)cc1 (stereo unspecified)	USP17 block 34
O=C1CC(C(=O)Nc2ccccc2F)n2ncc(-c3ccccc3)c2N1 (stereo unspecified)	USP17 block 43.7
Cc1ccc(Nc2c(S(=O)(=O)c3ccc(C)cc3)cnc3ccc(Cl)cc23)cc1	none
COc1cccc(-c2cn3c(-c4ccccc4)c(-c4ccccc4)nc3n2-c2ccccc2)c1	USP8 inh 77
Cn1c(SCC(=O)NC2CCCC2)nnc1-c1nc(-c2ccccc2)no1	none
CC(C)N1CC=CCC(C2CCNCC2)C1=O (stereo unspecified)	none
CN1C(=O)c2cc(S(=O)(=O)NCc3ccccc3F)ccc2Oc2cccnc21	none
O=C(Oc1ccc(-c2nccc(-c3cccs3)n2)cc1)c1ccco1	USP8 inh 35.6, USP17 block 48.5
O=C(O)c1cccc(Nc2c(-c3ccc(F)cc3)nc3cnccn23)c1	none
O=C(CCCn1c(=O)c2ccccc2n(CC(=O)c2ccc(Br)cc2)c1=O)NC1CCCC1	none
CC(C)(C)C(=O)Nc1sc2c(c1-c1nc3ccccc3[nH]1)CCCC2	none
Cc1ccc2c(c1)c1ncn(Cc3nc(C)no3)c(=O)c1n2CC(=O)NCc1ccccc1	USP8 inh 35, USP17 block 72, USP30 block 87
O=C(CN1CCOC(c2cccc(-c3cccc(F)c3)n2)C1)N1CCCC1 (stereo unspecified)	none
C[C@H]1C(=O)c2c(O)cc(O)cc2O[C@@H]1c1ccc(O)cc1	none
O=C(CCn1cnc2cc(S(=O)(=O)N3CCCC3)ccc21)N1CCCCC1	none
Cc1ccccc1C(=O)c1cccn1CC(=O)NC1CCN(Cc2ccccc2)CC1	none
COc1ccc(C(=O)Nc2ccccc2Cc2ccccc2)c(OC)c1	none
Cc1ccc(Cc2nc(-c3cccc(-c4ccn[nH]4)c3)no2)cc1	none
Cc1nn(-c2nc3ccccc3[nH]2)c2c1C(c1cccs1)CC(=O)N2 (stereo unspecified)	USP8 inh 38, USP17 block 52
CC(=O)Nc1cc(-c2cnn(C)c2)cn2c(-c3cnn(C)c3)cnc12	none
c1coc(CNc2nc3ccccc3c3nc(-c4ccncc4)nn23)c1	none
Cc1ccc(-c2noc(-c3nnc(SCC(=O)NC4CCCC4)n3C)n2)cc1	USP17 block 53.1
Cc1cc(N2CCN(c3ncccn3)CC2)nc2ccc(NC(=O)Cn3nc([N+](=O)[O-])c(Br)c3C)cc12	USP17 block 64, USP30 block 68
Cc1nn(-c2nc3ccccc3[nH]2)c2c1C(c1cccc(F)c1)CC(=O)N2 (stereo unspecified)	none
COc1ccc(CN2CCC3(CC2)OCCc2cnc(C)nc23)c(C)c1C	none
Cc1c(-c2noc(-c3ccc[nH]3)n2)nnn1Cc1ccccc1	none
COC(=O)c1cc2c(ccn2C)n1Cc1cccc(F)c1	none
O=C(CSc1nc2[nH]c(=O)cc(O)c2s1)C12CC3CC(CC(C3)C1)C2	none
COc1ccc(-c2csc(N(CC3CCCO3)C(C)=O)n2)cc1 (stereo unspecified)	none
CCc1noc(-c2cc(=O)n(CC(=O)Nc3ccccc3)c3ccccc23)n1	none
COc1cccc(N2C(=O)N(CC(=O)NCc3ccc(Cl)cc3)c3ccccc3S2(=O)=O)c1	USP17 block 79, USP30 block 43
Cc1cccc(-n2nnc(C(=O)Nc3ccc(F)cc3)c2C)c1	USP30 block 32
CC1CCN(C(=O)Nc2ccc3ccccc3c2)Cc2nc3ccccc3n21 (stereo unspecified)	USP30 block 33.2
COc1ccc(CCN2CCn3c(nc4cc(NC(=O)C(C)(C)C)ccc43)C2)cc1	none
COc1ccc(NC(=O)Nc2cccc(-c3nnc(-c4ccccc4)o3)c2)cc1OC	USP30 block 51
Cc1ccc(S(=O)(=O)N2CCCC(c3nc(-c4cccnc4)no3)C2)cc1 (stereo unspecified)	none
COc1ccc2c(c1)CC(C(=O)NCc1ccccc1)CO2 (stereo unspecified)	none
Nc1ncc(-c2cccc(F)c2)c(C2CCCCN2C(=O)c2ccn[nH]2)n1 (stereo unspecified)	none
COc1ccc(-c2ccc(SCc3nc(-c4ccc(C)cc4)no3)nn2)cc1OC	none
CC1(C(=O)NC2CCCC2)Cn2c(nc3ccccc32)C(=O)N1CCc1ccccc1 (stereo unspecified)	USP30 block 36
CC(C)c1ccccc1OCC(=O)N1CCC(c2nc3ccccc3cc2C(N)=O)CC1	none
O=C(CCc1ccccc1)Nc1ccc2c(c1)nc1n2CCN(C2CCCC2)C1	USP8 inh 31
COc1cccc(NC(=O)Cn2cnc(NC(=O)c3ccccc3)n2)c1	none
COc1ccc(-c2cc(C(=O)NC3CCCCCC3)[nH]n2)cc1S(=O)(=O)N(C)C	USP17 block 51
COc1ccc(NC(=O)CSc2nc(N)c3c4c(sc3n2)COC(C)(C)C4)cc1	USP17 block 50.2
CNC(=O)C1Cn2ccnc2C2(CCN(C(=O)Cc3cccc(OC)c3)CC2)O1 (stereo unspecified)	none
COc1ccc(CC(=O)N2C[C@@H]3C[C@H](NC(=O)c4ccccc4)[C@H]2C3)cc1	none
N#Cc1c(N2CCOCC2)nc(N)c2c(N)nc3c(c12)CC(c1ccccc1)O3 (stereo unspecified)	none
Cc1noc(-c2cc(=O)n(CC(=O)Nc3ccccc3)c3ccccc23)n1	USP17 block 42 (no result: USP30 block)
CCCCCC(=O)N1CCC(c2nc3c(nnn3Cc3ccccc3)c(=O)[nH]2)CC1	none
CCOc1ccc(C(=O)c2cc3c(CO)cnc(C)c3oc2=O)cc1	none
COc1ccc(Sc2nnc(C)c3nnn(Cc4ccc(F)cc4)c23)cc1	USP17 block 32
COC(=O)c1cc2c(ccn2-c2ccc(F)cc2)n1CCC#N	none
Cc1ccccc1Cn1cc(SCC(=O)Nc2ccc(F)cc2)c2ccccc21	none
Cc1ccccc1CNS(=O)(=O)c1ccc2c(c1)NC(=O)CCS2	none
Nc1nccc(/C=C/c2c(Cl)cccc2Cl)n1	USP17 block 31
CC1(C(=O)NC2CCCC2)Cn2c(nc3ccccc32)C(=O)N1Cc1ccc(F)cc1 (stereo unspecified)	none
O=C(Nc1cc(-c2ccccc2)nn1CCO)C1CCCC1	none
COc1cccc(-c2nnc(-c3ccccc3NC(=O)c3ccc(C(C)(C)C)cc3)o2)c1	none
CC(C)(C(N)=O)N1CCN(c2cccc(C(F)(F)F)c2)CC1	none (no result: USP17 block)
Cc1ccc(-c2nnc(-c3occc3C)o2)cc1	none
COC(=O)c1cc2c(ccn2C)n1CC(=O)N1CCN(Cc2ccccc2)CC1	USP8 inh 32.2
COc1cccc(N2CCN(C(=O)c3snc(-c4ccncc4)c3N)CC2)c1	none
Cc1ccc(NC(=O)c2cc(=O)n(C)c3c2c(=O)n(C)c(=O)n3C)c(C)c1	USP30 block 61.1
